Measurements reported in the supplement of paper PMC13380429.

Tested on: Vero E6 infected with SARS-CoV-2
Assay: inhibition of SARS-CoV-2 cytopathic effect; higher = more antiviral protection, active = above 15
Conditions: 48 h

Measured: inhibition of SARS-CoV-2 cytopathic effect

CCCN(CCC)[C@H]1CCc2cccc(O)c2C1 [8-hydroxy-DPAT]
inactive: 1 nM -1.75% | 8.33 nM 1.08% | 100 nM 1.06% | 833.33 nM -0.13% | 10000 nM -3.59%

CCN(CC)c1ccc(/C=N/NC(=O)c2ccc(O)cc2)cc1
inactive: 1 nM -0.79% | 8.33 nM 2.18% | 100 nM 0.82% | 833.33 nM -0.79% | 10000 nM 0.11%

C[C@@H]1CCC[C@H](C)N1NC(=O)c1ccc(Cl)c(S(N)(=O)=O)c1 [clopamide]
inactive: 1 nM -1.53% | 8.33 nM 2.77% | 100 nM 0.22% | 833.33 nM 5.88% | 10000 nM -2.61%

COC(=O)N1CCN(Cc2cccc(NC(=O)Nc3ccc(C)nc3)c2F)CC1 [omecamtiv-mecarbil]
inactive: 1 nM -0.03% | 8.33 nM 0.93% | 100 nM -0.98% | 833.33 nM 0.86% | 10000 nM 3.03%

CC(C)N1CCN(c2ccc(OCC3COC(Cn4cncn4)(c4ccc(Cl)cc4Cl)O3)cc2)CC1 (stereo not given) [terconazole]
inactive: 1 nM 1.55% | 8.33 nM 0.07% | 100 nM 4.2% | 833.33 nM -1.24% | 10000 nM 11.5%

CO/N=C1/C[C@@H](C(=O)NC[C@@H](O)c2ccccc2)N(C(=O)c2ccc(-c3ccccc3C)cc2)C1 [OT-R-antagonist-1]
inactive: 1 nM -0.95% | 8.33 nM 1.59% | 100 nM -0.48% | 833.33 nM 1.09% | 10000 nM -1.5%

O=c1ccc2cc(O[C@@H]3O[C@H](CO)[C@@H](O)[C@H](O)[C@H]3O)c(O)cc2o1 [esculin]
inactive: 1 nM -1.01% | 8.33 nM -0.49% | 100 nM -1.32% | 833.33 nM -1.49% | 10000 nM -0.95%

Cc1cccc(Nc2ccccc2C(=O)O)c1C [mefenamic-acid]
inactive: 1 nM -0.88% | 8.33 nM 1.67% | 100 nM 1.5% | 833.33 nM -1.03% | 10000 nM -0.56%

CCCN(CCC)C(=O)Cc1c(-c2ccc(Cl)cc2)nc2ccc(Cl)cn12 [alpidem]
inactive: 1 nM -5.3% | 8.33 nM -6.64% | 100 nM -7.76% | 833.33 nM -6.87% | 10000 nM -3.74%

CCCCCCCCCCC[C@@H](C[C@@H]1OC(=O)[C@H]1CCCCCC)OC(=O)[C@H](CC(C)C)NC=O [orlistat]
inactive: 1 nM 1.59% | 8.33 nM 3.04% | 100 nM 0.9% | 833.33 nM 2.31% | 10000 nM 1.43%

Cc1csc2c(N[C@@H](C)CN3CCN(S(=O)(=O)c4ccc(Cl)c(Cl)c4)CC3)ncnc12 [LPA2-antagonist-1]
inactive: 1 nM -0.43% | 8.33 nM -0.37% | 100 nM 1.73% | 833.33 nM 1.34% | 10000 nM 5.53%

CC(C)N(C[C@H]1O[C@@H](n2cnc3c(N)ncnc32)[C@H](O)[C@@H]1O)[C@H]1C[C@@H](CCc2nc3cc(C(C)(C)C)ccc3[nH]2)C1
inactive: 1 nM 1.37% | 8.33 nM 1.4% | 100 nM 1.55% | 833.33 nM 3.8% | 10000 nM 4.66%

NC[C@H](O)c1ccc(O)c(O)c1 [norepinephrine]
inactive: 1 nM 1.39% | 8.33 nM -0.56% | 100 nM -2.09% | 833.33 nM 0.33% | 10000 nM -1.61%

O=C1[C@H](CC[C@H](O)c2ccc(F)cc2)[C@@H](c2ccc(O)cc2)N1c1ccc(F)cc1 [ezetimibe]
inactive: 1 nM 0.31% | 8.33 nM 0.64% | 100 nM -0.99% | 833.33 nM 2.19% | 10000 nM 5.44%

Cc1cn([C@H]2O[C@@H](CO)[C@H](O)[C@H]2F)c(=O)[nH]c1=O [clevudine]
inactive: 1 nM 3.12% | 8.33 nM -0.16% | 100 nM 1.71% | 833.33 nM 2.27% | 10000 nM 1.38%

Cc1cc(O)c(C(C)C)cc1Cl [chlorothymol]
inactive: 1 nM 0.21% | 8.33 nM 0.56% | 100 nM 2.72% | 833.33 nM 0.49% | 10000 nM -5.16%

Nc1ccc(S(=O)(=O)Nc2ccnn2-c2ccccc2)cc1 [sulfaphenazole]
inactive: 1 nM 2% | 8.33 nM 2.26% | 100 nM 1.62% | 833.33 nM 2.18% | 10000 nM -0.83%

Nc1nc2c(cnn2CCc2ccccc2)c2nc(-c3ccco3)nn12
inactive: 1 nM 1.74% | 8.33 nM 1.86% | 100 nM -4.65% | 833.33 nM -2.26% | 10000 nM -2.96%

C[C@@H](O)[C@H]1C(=O)N2C(C(=O)O)=C(S[C@@H]3CN[C@H](C(=O)N(C)C)C3)[C@H](C)[C@H]12 [meropenem]
inactive: 1 nM 0.11% | 8.33 nM 1.38% | 100 nM 0.18% | 833.33 nM 6.2% | 10000 nM -0.92%

COc1cc(NS(=O)(=O)c2ccc(N)cc2)nc(OC)n1 [sulphadimethoxine]
inactive: 1 nM -0.84% | 8.33 nM -2.06% | 100 nM 2.74% | 833.33 nM -1.94% | 10000 nM -0.74%

O=C(OCCN1CCOCC1)C1(c2ccccc2)CCCCC1
inactive: 1 nM 3.24% | 8.33 nM 2.9% | 100 nM 1.04% | 833.33 nM 4.21% | 10000 nM 1.59%

CNS(=O)(=O)CCc1ccc2[nH]cc(C3CCN(C)CC3)c2c1 [naratriptan]
inactive: 1 nM -2.05% | 8.33 nM 0.47% | 100 nM 2.08% | 833.33 nM -3.05% | 10000 nM -1.76%

N[C@H](C(=O)O)c1ccc(O)cc1 [oxfenicine]
inactive: 1 nM 2.15% | 8.33 nM 3.82% | 100 nM 2.38% | 833.33 nM 0.58% | 10000 nM 2.3%

COc1cc(Nc2nc3ccccc3nc2NS(=O)(=O)c2ccc(NC(=O)c3ccc(C)c(OC)c3)cc2)cc(OC)c1
inactive: 1 nM 1.14% | 8.33 nM 4.37% | 100 nM 1.01% | 833.33 nM -1.67% | 10000 nM 0.57%

CCNC(=O)NS(=O)(=O)c1sc(CC(C)C)cc1-c1ccc(Cn2c(-c3ccccc3)nc(OC)c2C=O)cc1
inactive: 1 nM -1.39% | 8.33 nM -0.39% | 100 nM 2.26% | 833.33 nM 1.08% | 10000 nM 0.67%

c1ccc2nc(C3=NCCN3)ccc2c1
inactive: 1 nM -1% | 8.33 nM 0.61% | 100 nM 2.25% | 833.33 nM 3.75% | 10000 nM 2.01%

CC(=O)N1CCC(C(=O)N(CCCN2CCC(Cc3ccc(C(N)=O)cc3)CC2)c2ccc(C)c(Cl)c2)CC1
inactive: 1 nM 0.74% | 8.33 nM -0.02% | 100 nM -0.6% | 833.33 nM 0.17% | 10000 nM 2.52%

CCC(CC)(CC(=O)Nc1cccc(/C=C/c2nc(C3CCC3)cs2)c1)C(=O)O [cinalukast]
inactive: 1 nM -1.61% | 8.33 nM 0.18% | 100 nM 0.24% | 833.33 nM 0.4% | 10000 nM 1.8%

CNC(=O)Nc1ccc(-c2nc(N3CC4CCC(C3)O4)c3cnn(C4CCC5(CC4)OCCO5)c3n2)cc1
inactive: 1 nM -1.21% | 8.33 nM 1.24% | 100 nM 0.34% | 833.33 nM -0.87% | 10000 nM 9.1%

COc1ccc(-c2ccc3c(N4CCOCC4)nc(N4C[C@@H](C)O[C@@H](C)C4)nc3n2)cc1CO
inactive: 1 nM 1.75% | 8.33 nM 0.2% | 100 nM 2.09% | 833.33 nM 0.86% | 10000 nM -2.33%

O=[N+]([O-])/C=C/c1ccc2c(c1)OCO2 [3,4-methylenedioxy-beta-nitrostyrene]
inactive: 1 nM -1.15% | 8.33 nM 0.64% | 100 nM -1.64% | 833.33 nM -3.16% | 10000 nM 7.29%

COc1ccc2cc(-c3nc(-c4ccc([S+](C)[O-])cc4)[nH]c3-c3ccncc3)ccc2c1 (stereo not given) [tie2-kinase-inhibitor]
inactive: 1 nM 5.39% | 8.33 nM 5.15% | 100 nM 0.64% | 833.33 nM 1.97% | 10000 nM 9.27%

CC(C)=CCC[C@]1(C)C=Cc2c(O)c3c(c(CC=C(C)C)c2O1)O[C@]12C(=C[C@@H]4C[C@H]1C(C)(C)O[C@@]2(C/C=C(/C)C(=O)O)C4=O)C3=O [gambogic-acid]
inactive: 1 nM 2.13% | 8.33 nM -0.37% | 100 nM 0.38% | 833.33 nM 4.87% | 10000 nM -14.3%

CCCN1CCCC[C@H]1C(=O)Nc1c(C)cccc1C [ropivacaine]
inactive: 1 nM 1.32% | 8.33 nM 1.42% | 100 nM 2.5% | 833.33 nM 3.09% | 10000 nM -1.63%

Cc1[nH]c(=O)c(C#N)cc1-c1ccncc1 [milrinone]
inactive: 1 nM 1.1% | 8.33 nM -2.54% | 100 nM -1.13% | 833.33 nM -1.41% | 10000 nM 0.27%

CCC(=O)O[C@@H]1CC(=O)O[C@H](C)C/C=C/C=C/[C@H](O)[C@H](C)C[C@H](CC=O)[C@H](O[C@@H]2O[C@H](C)[C@@H](O[C@H]3C[C@@](C)(O)[C@@H](OC(=O)CC)[C@H](C)O3)[C@H](N(C)C)[C@H]2O)[C@H]1OC [midecamycin]
inactive: 1 nM -1.27% | 8.33 nM -3.06% | 100 nM -2.36% | 833.33 nM -0.5% | 10000 nM -0.33%

COc1cc(-c2ccc(=O)[nH]n2)ccc1OC(F)F [zardaverine]
inactive: 1 nM 0.13% | 8.33 nM 1.54% | 100 nM 0.67% | 833.33 nM 0.7% | 10000 nM 2.13%

CCCn1c(=O)c2[nH]c(C3CCCC3)nc2n(CCC)c1=O
inactive: 1 nM 2.33% | 8.33 nM 2.47% | 100 nM 1.58% | 833.33 nM -1.44% | 10000 nM 1.86%
